# Experimental data published in PubChem BioAssay (Tox21).
# Several values for one entry are separate records, joined by “and”; a condition that tells them apart may be missing. Identical values can stand only once. Inconclusive results are not listed. A call without a number means that no potency is given here. Activity calls are given as the source filed them. Unless noted, calls come from the whole dose curve; as a rule, active = well fitted curve in the direction sought with a large enough effect in the repeat runs; inconclusive = weak or mixed curves; inactive = no such curve, though single readings can be large; an effect the other way counts as inactive or inconclusive.
# What was measured:
# [1] = target: Estrogen receptor beta (Homo sapiens) (UniProt Q92731); assay: qHTS assay to identify small molecule agonists of the estrogen receptor beta (ER-beta) signaling pathway (AID 1259377; active = well fitted activation curve with a large enough effect in the signal ratio in the repeat runs, not every such curve was filed as active; the % refers to the signal ratio; note: potency is the fitted concentration of half-maximal effect); conditions: ER-beta-UAS-bla HEK293T, beta-lactamase FRET ratio, 16 h; series mostly up to 92.4 µM
# Outline: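 ER-beta-UAS-bla HEK293T (GripTite) cells carrying a UAS-driven beta-lactamase reporter, in medium with 2% charcoal-stripped FBS, were exposed to compounds for 16 hr at 37C; LiveBLAzer B/G FRET substrate was then added and fluorescence read after 2 hours at room temperature.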
# [2] = qHTS assay to identify small molecule agonists of the androgen receptor (AR) signaling pathway in the presence of an antagonist - cell viability counter screen (AID 1259379); conditions: MDA-kb2 viability, CellTiter-Fluor, 16 h; series mostly up to 92.4 µM; note: nearly all actives have a fitted effect of over 25% in size; note: potency is the fitted concentration of half-maximal effect
# Outline: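 Cytotoxicity counter-screen run in the same wells as the nilutamide-challenged (3.0 µM final) AR agonist assay in MDA-kb2 cells. Compounds tested at 15 concentrations for 16 h, 37 °C without CO2; CellTiter-Fluor fluorescence read.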
# [3] = qHTS assay to identify small molecule agonists of the estrogen receptor beta (ER-beta) signaling pathway - cell viability counter screen (AID 1259380); conditions: ER-beta-bla HEK293T viability, CellTiter-Glo luminescence, 16 h; series mostly up to 92.4 µM; note: nearly all actives have a fitted effect of over 30% in size; note: potency is the fitted concentration of half-maximal effect
# Outline: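 Cell viability counter screen: CellTiter-Glo luminescence (30 min, room temperature) measured in the same wells as the beta-lactamase readout, after 16 hr compound exposure at 37C of ER-beta-bla HEK293T cells in 2% charcoal-stripped FBS medium.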
# [4] = qHTS assay to identify small molecule antagonists of the estrogen receptor beta (ER-beta) signaling pathway - cell viability counter screen (AID 1259382); conditions: ER-beta-UAS-bla HEK293T viability, CellTiter-Glo luminescence, 16 h; series mostly up to 92.4 µM; note: nearly all actives have a fitted effect of over 55% in size; note: potency is the fitted concentration of half-maximal effect
# Outline: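 Cytotoxicity was measured in the same wells by CellTiter-Glo luminescence after 30 min at room temperature. Cells were ER-beta-bla HEK293T in charcoal-stripped serum, given compound together with 1 nM E2 and incubated 16 h at 37C.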
# [5] = target: Estrogen receptor (Homo sapiens) (UniProt P03372); assay: qHTS assay to identify small molecule agonists of the estrogen receptor alpha (ER-alpha) signaling pathway in the presence of an antagonist (AID 1259383; calls by dose curve; note: nearly all actives have a fitted effect of over 15% in size; note: potency is the fitted concentration of half-maximal effect; for activation: top concentration of the series differs between compounds); conditions: VM7Luc4E2 cells, ERE-luciferase, +ICI-182,780, 22 h; series mostly up to 92.4 µM
# Outline: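 Agonist-mode confirmation run in the presence of 10.0nM (final) ICI-182,780 antagonist. The reporter was ERE-driven luciferase in VM7Luc4E2 cells, grown in charcoal-stripped serum. Cells were exposed to 15-concentration compound series for 22hr, then ONE-Glo luminescence was read.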
# [6] = qHTS assay to identify small molecule agonists or antagonists of the thyroid stimulating hormone receptor (TSHR) signaling pathway - wild type cell line counter screen (AID 1259384; calls by dose curve); conditions: HEK293 wild type, cAMP HTRF counter-screen, active compounds read high; series mostly up to 92.4 µM
# Outline: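 Wild-type HEK293 cells were plated 18 h at 37 C/5% CO2, pin-dosed with compound plus Ro20-1724 medium, held 30 min at room temperature, then given cAMP-d2 and anti-cAMP-cryptate; fluorescence was read after 1 h. Fifteen concentrations, triplicate.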
# [7] = target: Thyrotropin receptor (Homo sapiens) (UniProt P16473); assay: qHTS assay to identify small molecule antagonists of the thyroid stimulating hormone receptor (TSHR) signaling pathway (AID 1259385; calls by dose curve; note: nearly all actives have a fitted effect of over 20% in size; note: potency is the fitted concentration of half-maximal effect); conditions: TSHR-HEK293 cAMP HTRF, TSH-stimulated antagonist mode; series mostly up to 92.4 µM
# Outline: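 TSHR-HEK293 cells were plated and held 18 h at 37C/5% CO2, then given compound plus Ro20-1724 and stimulated with TSH at 1.5 ng/mL final. After 30 min at room temperature, cAMP was detected with cAMP-d2/anti-cAMP-cryptate (1 h) by fluorescence.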
# [8] = qHTS assay to identify small molecule agonists of the estrogen receptor alpha (ER-alpha) signaling pathway in the presence of an antagonist - cell viability counter screen (AID 1259386); conditions: VM7Luc4E2 viability, CellTiter-Fluor fluorescence, 22 h; series mostly up to 92.4 µM; note: nearly all actives have a fitted effect of over 30% in size; note: potency is the fitted concentration of half-maximal effect
# Outline: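 Compounds tested at 15 concentrations for 22 h at 37C alongside 10.0nM (final) ICI-182,780 antagonist, in VM7Luc4E2 cells grown in phenol red-free, charcoal-stripped medium. Viability read by CellTiter-Fluor fluorescence after 1 h reagent incubation.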
# [9] = target: Estrogen receptor beta (Homo sapiens) (UniProt Q92731); assay: qHTS assay to identify small molecule antagonists of the estrogen receptor beta (ER-beta) signaling pathway (AID 1259378; active = well fitted inhibition curve with a large enough effect in the signal ratio in the repeat runs, not every such curve was filed as active; the % refers to the signal ratio; note: potency is the fitted concentration of half-maximal effect); conditions: ER-beta-UAS-bla HEK293T, beta-lactamase FRET ratio, 16 h; series mostly up to 92.4 µM
# Outline: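 ER-beta-UAS-bla HEK293T (GripTite) cells in 2% charcoal-stripped FBS medium were preincubated 6 hr at 37C, dosed with compound, then stimulated with 1 nM E2 (final) for 16 hr; beta-lactamase reporter read by B/G FRET fluorescence after 2 hr substrate loading.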
# [10] = target: Androgen receptor (Homo sapiens) (UniProt P10275); assay: qHTS assay to identify small molecule agonists of the androgen receptor (AR) signaling pathway in the presence of an antagonist (AID 1259381; calls by dose curve; note: nearly all actives have a fitted effect of over 15% in size; note: potency is the fitted concentration of half-maximal effect); conditions: MDA-kb2 MMTV-luciferase, AR agonist + nilutamide, 16 h; series mostly up to 92.4 µM
# Outline: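 Agonist-mode confirmation run against 3.0 uM final nilutamide: compounds titrated at 15 concentrations onto MDA-kb2 MMTV-luciferase reporter cells. Luminescence measured with ONE-Glo following 16 hr incubation, 37C, 0% CO2.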
# Sequence of Thyrotropin receptor (Homo sapiens) (P16473 whole entry, looked up): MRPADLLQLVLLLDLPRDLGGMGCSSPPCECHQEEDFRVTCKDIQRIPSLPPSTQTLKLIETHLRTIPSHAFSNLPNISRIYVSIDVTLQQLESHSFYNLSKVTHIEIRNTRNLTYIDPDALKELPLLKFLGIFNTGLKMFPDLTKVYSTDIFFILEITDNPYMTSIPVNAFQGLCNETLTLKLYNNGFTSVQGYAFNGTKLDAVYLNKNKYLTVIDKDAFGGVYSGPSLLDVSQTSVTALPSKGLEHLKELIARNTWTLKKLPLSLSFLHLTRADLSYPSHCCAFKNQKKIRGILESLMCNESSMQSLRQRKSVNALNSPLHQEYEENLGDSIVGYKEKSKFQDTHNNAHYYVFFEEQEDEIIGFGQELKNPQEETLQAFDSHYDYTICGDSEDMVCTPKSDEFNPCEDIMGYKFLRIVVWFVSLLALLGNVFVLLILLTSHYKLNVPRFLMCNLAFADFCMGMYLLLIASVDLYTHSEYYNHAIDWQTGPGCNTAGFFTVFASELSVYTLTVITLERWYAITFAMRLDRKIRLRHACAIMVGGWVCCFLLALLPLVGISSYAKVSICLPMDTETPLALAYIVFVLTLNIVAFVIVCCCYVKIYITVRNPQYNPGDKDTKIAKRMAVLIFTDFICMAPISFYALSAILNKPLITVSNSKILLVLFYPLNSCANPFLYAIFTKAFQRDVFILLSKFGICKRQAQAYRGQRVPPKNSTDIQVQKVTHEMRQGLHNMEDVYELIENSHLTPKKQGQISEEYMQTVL
# Sequence of Androgen receptor (Homo sapiens) (P10275 whole entry, looked up): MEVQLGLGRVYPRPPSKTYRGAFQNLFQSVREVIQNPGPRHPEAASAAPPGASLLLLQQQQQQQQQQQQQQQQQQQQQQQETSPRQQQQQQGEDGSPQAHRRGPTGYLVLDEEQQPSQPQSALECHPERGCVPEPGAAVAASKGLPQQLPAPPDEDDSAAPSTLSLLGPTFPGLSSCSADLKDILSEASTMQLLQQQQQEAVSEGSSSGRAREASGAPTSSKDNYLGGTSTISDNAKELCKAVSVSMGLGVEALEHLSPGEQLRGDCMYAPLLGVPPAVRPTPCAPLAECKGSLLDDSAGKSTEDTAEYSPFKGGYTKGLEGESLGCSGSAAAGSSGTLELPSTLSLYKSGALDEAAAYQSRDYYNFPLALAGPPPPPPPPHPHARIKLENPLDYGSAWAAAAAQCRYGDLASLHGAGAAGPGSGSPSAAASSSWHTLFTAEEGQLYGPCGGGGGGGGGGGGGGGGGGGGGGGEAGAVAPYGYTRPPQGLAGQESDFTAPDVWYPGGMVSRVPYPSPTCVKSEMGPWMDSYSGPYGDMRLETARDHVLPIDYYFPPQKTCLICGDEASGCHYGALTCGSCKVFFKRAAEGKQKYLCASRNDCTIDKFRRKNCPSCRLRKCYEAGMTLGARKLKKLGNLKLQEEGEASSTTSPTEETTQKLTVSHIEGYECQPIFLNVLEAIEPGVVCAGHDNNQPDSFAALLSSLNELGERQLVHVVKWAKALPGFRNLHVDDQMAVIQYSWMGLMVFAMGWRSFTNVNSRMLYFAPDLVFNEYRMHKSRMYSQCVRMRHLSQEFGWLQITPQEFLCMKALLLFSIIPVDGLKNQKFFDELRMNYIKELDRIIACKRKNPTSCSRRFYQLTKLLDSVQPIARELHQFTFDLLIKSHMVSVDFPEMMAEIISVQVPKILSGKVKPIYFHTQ
# Sequence of Estrogen receptor (Homo sapiens) (P03372 whole entry, looked up): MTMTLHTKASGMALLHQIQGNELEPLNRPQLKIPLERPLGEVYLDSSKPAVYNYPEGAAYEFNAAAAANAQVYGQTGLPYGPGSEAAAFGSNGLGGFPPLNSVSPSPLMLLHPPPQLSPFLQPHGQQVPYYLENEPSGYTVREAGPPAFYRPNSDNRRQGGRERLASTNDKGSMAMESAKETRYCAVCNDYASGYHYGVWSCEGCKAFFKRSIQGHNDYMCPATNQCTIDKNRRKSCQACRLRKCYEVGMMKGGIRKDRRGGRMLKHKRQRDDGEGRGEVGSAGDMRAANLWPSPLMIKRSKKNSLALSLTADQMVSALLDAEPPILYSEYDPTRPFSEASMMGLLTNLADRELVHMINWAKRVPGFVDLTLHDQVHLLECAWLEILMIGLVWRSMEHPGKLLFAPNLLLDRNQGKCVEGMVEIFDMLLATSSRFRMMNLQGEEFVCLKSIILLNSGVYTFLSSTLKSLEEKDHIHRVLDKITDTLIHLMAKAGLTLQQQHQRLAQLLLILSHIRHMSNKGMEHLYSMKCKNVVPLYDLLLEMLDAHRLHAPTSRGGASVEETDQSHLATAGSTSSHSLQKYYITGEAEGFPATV
# Sequence of Estrogen receptor beta (Homo sapiens) (Q92731 whole entry, looked up): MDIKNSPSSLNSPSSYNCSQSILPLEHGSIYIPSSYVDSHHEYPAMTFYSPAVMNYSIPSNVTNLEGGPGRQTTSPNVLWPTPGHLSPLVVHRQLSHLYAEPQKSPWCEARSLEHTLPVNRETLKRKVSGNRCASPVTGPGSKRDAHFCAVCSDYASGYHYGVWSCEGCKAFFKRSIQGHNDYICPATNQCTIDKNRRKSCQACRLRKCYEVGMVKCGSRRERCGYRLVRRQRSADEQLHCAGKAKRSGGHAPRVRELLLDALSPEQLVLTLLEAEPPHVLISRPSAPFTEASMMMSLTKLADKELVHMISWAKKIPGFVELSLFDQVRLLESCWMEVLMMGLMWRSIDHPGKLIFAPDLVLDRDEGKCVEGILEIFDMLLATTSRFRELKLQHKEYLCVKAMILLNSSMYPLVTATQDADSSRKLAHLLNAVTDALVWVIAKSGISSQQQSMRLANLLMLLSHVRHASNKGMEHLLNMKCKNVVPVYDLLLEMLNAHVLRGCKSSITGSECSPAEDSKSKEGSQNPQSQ
SMILES,Potency [1],Potency [2],Potency [3],Potency [4],Potency [5],outcome [6],Potency [7],Potency [8],Potency [9],Potency [10]
O=Cc1cc(O)ccc1Br,inactive,inactive,inactive,inactive,inactive,inactive,inactive,inactive,,
CC(C)C(C)(C)C(C)(C)C(C)(C)S,,inactive,inactive,inactive,inactive,inactive,,inactive,inactive,inactive
CC(C)c1ccc2c(c1)CC[C@H]1[C@](C)(CN)CCC[C@]21C,,43.3 µM (active),54.5 µM (active),61.1 µM (active),,inactive,,,61.1 µM (active),
CN(C)c1ccc(SC#N)cc1,inactive,,54.5 µM (active),,inactive,inactive,inactive,inactive,,
CN(C)C(=O)C1(N2CCCCC2)CCN(CC[C@@]2(c3ccc(Cl)c(Cl)c3)CN(C(=O)c3ccccc3)CCO2)CC1,,57.1 µM (active),36 µM (active),28.6 µM (active),inactive,inactive,,57.1 µM (active),16.1 µM (active),inactive
CCOc1nc2cccc(C(=O)OC(C)OC(=O)OC3CCCCC3)c2n1Cc1ccc(-c2ccccc2-c2nn[nH]n2)cc1 (centres undefined),inactive,,13.7 µM (active),,inactive,inactive,inactive,inactive,,
CN(C)[C@@H]1C(=O)C(C(N)=O)=C(O)[C@@]2(O)C(=O)C3=C(O)c4c(O)ccc(Cl)c4[C@@H](O)[C@H]3C[C@@H]12,inactive,inactive,inactive,inactive,,inactive,inactive,,,
C[C@@H]1C[C@H]2[C@@H]3CCC4=CC(=O)C=C[C@]4(C)[C@@]3(Cl)[C@@H](O)C[C@]2(C)[C@@]1(OC(=O)c1ccco1)C(=O)CCl,inactive,,8.41 µM (active),,,inactive,inactive,inactive,,
CCCCCCCCn1sc(Cl)c(Cl)c1=O,inactive,27.3 µM (active),,,inactive,inactive,61.1 µM (active),inactive,,
COc1c(C)c2c(c(O)c1C/C=C(\C)CCC(=O)O)C(=O)OC2,inactive,,0.133 µM (active),,inactive,,,inactive,,
CN(C)c1ccc(C2(c3ccc(N(C)C)cc3)OC(=O)c3cc(N(C)C)ccc32)cc1,,inactive,inactive,inactive,inactive,inactive,,inactive,inactive,inactive
Nc1cc(C(F)(F)F)ccc1S,inactive,inactive,21.1 µM (active),,inactive,,,inactive,,inactive
CCOC(=O)c1nc(C(Cl)(Cl)Cl)n(-c2ccc(Cl)cc2Cl)n1,,inactive,54.5 µM (active),61.1 µM (active),inactive,inactive,,,54.5 µM (active),inactive
O=C(O)c1c(Cl)cccc1Cl,,inactive,inactive,inactive,,inactive,inactive,inactive,inactive,
NNc1nc(-c2ccccc2)cs1,inactive,,,,inactive,inactive,,56 µM (active),,
CC(=O)OCC(C)OC(C)=O (centres undefined),,inactive,inactive,inactive,inactive,inactive,inactive,inactive,inactive,
O=C1C=CC(=O)N1,,49.8 µM (active),55.9 µM (active),28 µM (active),inactive,inactive,,70.4 µM (active),28 µM (active),8.86 µM (active)
Cc1cccc(CN2CCN(C(c3ccccc3)c3ccc(Cl)cc3)CC2)c1 (centres undefined),inactive,,inactive,inactive,inactive,inactive,,inactive,,
O=C(Oc1cccc2cccnc12)c1ccccc1,inactive,inactive,10.6 µM (active),,inactive,inactive,,inactive,,
CCCCCOC(=O)CCCC,,inactive,inactive,inactive,inactive,inactive,inactive,inactive,inactive,
Cc1ccc2oc(CN(Cc3ccccc3)C(=O)Nc3c(F)cc(F)cc3F)c(-c3ccc(Cl)cc3)c2c1,inactive,inactive,inactive,inactive,inactive,inactive,inactive,,,
O=C(c1ccc(O)cc1O)c1ccc(O)cc1O,8.64 µM (active) and 7.7 µM (active),inactive,inactive,inactive,9.7 µM (active) and 7.7 µM (active),inactive,inactive,inactive,,
CNCc1cc(F)ccc1Oc1ccc(Cl)c(Cl)c1,inactive,,27.3 µM (active),,inactive,inactive,inactive,,,
O=C1c2ccccc2Cc2ccccc21,inactive,,,inactive,inactive,inactive,inactive,,,

SMILES,Potency [1],Potency [2],Potency [3],Potency [4],Potency [5],outcome [6],Potency [7],Potency [8],Potency [9],Potency [10]
CCCCCOc1ccccc1/C(=C\SC)n1ccnc1,,inactive,23.7 µM (active),,inactive,inactive,inactive,inactive,10.6 µM (active),inactive
C=CC(=O)OCC(CO)(COCC(COC(=O)C=C)(COC(=O)C=C)COC(=O)C=C)COC(=O)C=C,,5.38 µM (active),9.57 µM (active),7.6 µM (active),inactive,inactive,,10.7 µM (active),4.8 µM (active),inactive
O=C1Cc2cc(CCN3CCN(c4nsc5ccccc45)CC3)c(Cl)cc2N1,inactive,,23.7 µM (active),,inactive,inactive,,,,
ON=C1CCCC1,,inactive,35.6 µM (active),,inactive,inactive,inactive,,inactive,inactive
CN1CCN(CCC(=O)N2c3ccccc3Sc3ccc(C(F)(F)F)cc32)CC1,,29.8 µM (active),13.3 µM (active),16.8 µM (active),inactive,inactive,,inactive,21.1 µM (active),inactive
C[C@]12CCC(=O)C=C1CC[C@@H]1[C@@H]2[C@@H](O)C[C@@]2(C)[C@H]1CC[C@]2(O)C(=O)COC(=O)CCC(=O)O,,inactive,inactive,inactive,inactive,inactive,inactive,inactive,inactive,
CCCCCCC[N+](CC)(CC)CCCCc1ccc(Cl)cc1,inactive,5.96 µM (active),9.44 µM (active),,,inactive,,,,
O=C(NO)C1(NS(=O)(=O)c2ccc(Oc3ccc(F)cc3)cc2)CCOCC1,inactive,,inactive,inactive,inactive,inactive,inactive,,,
O=C(OCC(COC(=O)c1ccccc1)(COC(=O)c1ccccc1)COC(=O)c1ccccc1)c1ccccc1,inactive,inactive,inactive,inactive,,inactive,inactive,inactive,,
CCCC1O[C@@H]2C[C@H]3[C@@H]4CCC5=CC(=O)C=C[C@]5(C)[C@H]4[C@@H](O)C[C@]3(C)[C@]2(C(=O)CO)O1 (some centres undefined),inactive,,,,,,,inactive,,
CC(C)(C)c1ccc(C(=O)O)cc1,inactive,inactive,inactive,inactive,,inactive,inactive,inactive,,
CCCCCCOC(=O)c1ccc(O)cc1,inactive,,48.6 µM (active),inactive,27.3 µM (active),inactive,inactive,inactive,,inactive
CC1(C)CCC(C)(C)c2cc(C(=O)Nc3ccc(C(=O)O)cc3)ccc21,,,,inactive,inactive,inactive,,inactive,43.3 µM (active),inactive
Cc1cc(O)c(Cl)c(C)c1Cl,,inactive,,inactive,,inactive,,inactive,inactive,inactive
Oc1ccc(Cl)cc1Sc1cc(Cl)ccc1O,,21.6 µM (active) and 26.6 µM (active),48.5 µM (active) and 29.8 µM (active),48.5 µM (active),,,,29.8 µM (active),18.8 µM (active),
C[C@H]1[C@H]2CC[C@H]3[C@@H]4CC=C5C[C@@H](N(C)C)CC[C@]5(C)[C@H]4CC[C@]23CN1C,,,,inactive,,inactive,,inactive,inactive,inactive
CC(C)(C)C(=O)OCOC(=O)C1N2C(=O)CC2S(=O)(=O)C1(C)C (centres undefined),,,,inactive,,inactive,,,10.6 µM (active),inactive
CC(C)(C)c1ccc(C(=O)CCCN2CCC(OC(c3ccccc3)c3ccccc3)CC2)cc1,,29.8 µM (active),18.8 µM (active),23.7 µM (active),,inactive,,inactive,13.3 µM (active),
On1ccccc1=S,,,0.539 µM (active),,,inactive,inactive,,0.428 µM (active),
CCCCCCCCCCCCCCCS(=O)(=O)Oc1ccccc1,,,inactive,inactive,,inactive,inactive,inactive,inactive,
N#CSc1ccc(N)c([N+](=O)[O-])c1,,54.8 µM (active),,,,inactive,61.5 µM (active),48.9 µM (active),19.4 µM (active),inactive
NC(=O)N1C(=O)C(C(=O)c2cc(Cl)cs2)c2cc(F)c(Cl)cc21 (centres undefined),,,30.6 µM (active),30.6 µM (active),,inactive,inactive,24.3 µM (active),17.2 µM (active),inactive
Oc1cccc(-c2c3nc(c(-c4cccc(O)c4)c4ccc([nH]4)c(-c4cccc(O)c4)c4nc(c(-c5cccc(O)c5)c5ccc2[nH]5)CC4)C=C3)c1,,,8.41 µM (active),21.1 µM (active),inactive,inactive,,10.6 µM (active),26.6 µM (active),inactive
